# Results filed as inconclusive are left out. Active and inactive are the calls of the source. How the source made its calls, unless noted: active means hit-call score of the fitted dose curve at least 0.9, where 1 is the maximum; inconclusive means response in the unintended direction; inactive means score below 0.9.
# Legend:
# [1] = TOX21_PR_BLA_Followup_Agonist_viability: Viability Assessment in the Tox21 HEK293 Progesterone Receptor (PR) Agonism Beta-lactamase Follow-Up Assay (AID 2283935);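 further: signal loss means lower viability so actives are cytotoxic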
# Summary of the method: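 Multiplexed viability counter-screen: ATP-coupled luciferase signal measured after 30 min at room temperature, following 16 hr compound treatment of PR-UAS-bla HEK293T cells grown in charcoal-stripped serum.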
# [2] = TOX21_PR_BLA_Followup_Antagonist_viability: Viability Assessment in the Tox21 HEK293 Progesterone Receptor (PR) Antagonism Beta-lactamase Follow-Up Assay (AID 2283936);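 further: hits lower the luminescence signal meaning cytotoxicity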
# Summary of the method: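 PR-UAS-bla HEK293T cells (3,000/well, 2% charcoal-stripped FBS) given compound plus R5020 agonist, 16 h at 37C. CellTiter-Glo added after bla read, 30 min at room temperature; luminescence loss indicates cytotoxicity.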
# [3] = target: PGR (gene 5241) (UniProt P06401); assay: TOX21_PR_LUC_Followup_Agonist: Tox21 HEK293 Progesterone Receptor (PR) Agonism Luciferase Follow-Up Assay (AID 2283937; active means hit-call score of the fitted dose curve at least 0.9, where 1 is the maximum; inactive means score below 0.9)
# Chain of PGR (gene 5241) (P06401 whole entry, looked up): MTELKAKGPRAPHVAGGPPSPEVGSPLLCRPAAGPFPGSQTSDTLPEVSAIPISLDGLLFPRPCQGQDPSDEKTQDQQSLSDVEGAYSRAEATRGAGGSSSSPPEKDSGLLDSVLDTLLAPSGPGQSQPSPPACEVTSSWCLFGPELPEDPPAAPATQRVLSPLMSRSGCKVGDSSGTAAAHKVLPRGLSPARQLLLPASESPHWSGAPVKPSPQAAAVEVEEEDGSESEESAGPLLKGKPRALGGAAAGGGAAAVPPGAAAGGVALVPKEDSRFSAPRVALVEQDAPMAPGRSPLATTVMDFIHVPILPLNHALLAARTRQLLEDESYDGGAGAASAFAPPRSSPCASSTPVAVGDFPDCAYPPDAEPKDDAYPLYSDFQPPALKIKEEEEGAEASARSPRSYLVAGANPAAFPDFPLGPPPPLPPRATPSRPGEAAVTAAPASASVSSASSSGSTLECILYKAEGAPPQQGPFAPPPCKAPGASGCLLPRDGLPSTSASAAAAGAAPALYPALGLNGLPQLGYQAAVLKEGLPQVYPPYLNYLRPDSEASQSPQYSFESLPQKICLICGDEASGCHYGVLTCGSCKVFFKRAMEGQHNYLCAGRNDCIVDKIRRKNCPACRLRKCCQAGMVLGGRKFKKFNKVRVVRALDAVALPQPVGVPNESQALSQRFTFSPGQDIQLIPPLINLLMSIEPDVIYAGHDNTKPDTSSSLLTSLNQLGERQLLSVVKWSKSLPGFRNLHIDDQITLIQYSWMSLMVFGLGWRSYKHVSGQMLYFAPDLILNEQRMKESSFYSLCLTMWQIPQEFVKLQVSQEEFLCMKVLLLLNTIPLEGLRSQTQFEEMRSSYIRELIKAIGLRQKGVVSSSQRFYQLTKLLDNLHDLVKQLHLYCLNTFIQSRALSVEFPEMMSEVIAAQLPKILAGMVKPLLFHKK
# Summary of the method: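 Agonist mode: reporter cells carrying PR-A and luciferase are treated 16 h with test compounds at 37C. Luciferase induction is measured by luminescence and fitted upward against DMSO.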
# [4] = TOX21_PR_LUC_Followup_Antagonist_viability: Viability Assessment in the Tox21 HEK293 Progesterone Receptor (PR) Antagonism Luciferase Follow-Up Assay (AID 2283940)
# Summary of the method: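 Cellular ATP, measured with luciferase-coupled CellTiter-Glo, served as the viability endpoint after HEK293-PR-A-luc cells were exposed to test compounds for 16 h at 37C.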
# [5] = TOX21_PR_LUC_Followup_Agonist_viability: Viability Assessment in the Tox21 HEK293 Progesterone Receptor (PR) Agonism Luciferase Follow-Up Assay (AID 2283941);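 further: loss of signal means cytotoxicity so actives lower viability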
# Summary of the method: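 Luminescent ATP quantitation (CellTiter-Glo) serves as the read-out; a drop flags cytotoxic compounds. Cells are HEK293-PR-A-luc grown in 10% charcoal-stripped FBS, plated 3,000/well, and exposed to compound for 16 h.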
# [6] = system: DIO1 (gene 1733); assay: CCTE_GLTED_hDIO1: CCTE's human Deiodinase 1 (DIO1) Inhibition Assay, Great Lakes Toxicology and Ecology Division (GLTED) Lab (AID 2283987);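 further: isolated human DIO1 enzyme in a cell-free setup rather than cells; enzyme activity read as free iodide liberated from substrate via Sandell-Kolthoff colorimetry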
# Summary of the method: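 Steps: human DIO1 enzyme plus test chemical, 3 h incubation; free iodide then quantified in a second Sandell-Kolthoff step by absorbance. DMSO served as negative control and baseline.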
# [7] = target: Nucleoli Translocation, AR (gene 367) (UniProt P10275); assay: UPITT_HCI_U2OS_AR_TIF2_Nucleoli_Antagonist: University of Pittsburgh U2OS Androgen Receptor-Transcriptional Intermediary Factor 2 (AR-TIF2) Antagonism High Content Imaging Assay for Nucleoli Translocation (AID 2283997)
# Chain of Nucleoli Translocation, AR (gene 367) (P10275 whole entry, looked up): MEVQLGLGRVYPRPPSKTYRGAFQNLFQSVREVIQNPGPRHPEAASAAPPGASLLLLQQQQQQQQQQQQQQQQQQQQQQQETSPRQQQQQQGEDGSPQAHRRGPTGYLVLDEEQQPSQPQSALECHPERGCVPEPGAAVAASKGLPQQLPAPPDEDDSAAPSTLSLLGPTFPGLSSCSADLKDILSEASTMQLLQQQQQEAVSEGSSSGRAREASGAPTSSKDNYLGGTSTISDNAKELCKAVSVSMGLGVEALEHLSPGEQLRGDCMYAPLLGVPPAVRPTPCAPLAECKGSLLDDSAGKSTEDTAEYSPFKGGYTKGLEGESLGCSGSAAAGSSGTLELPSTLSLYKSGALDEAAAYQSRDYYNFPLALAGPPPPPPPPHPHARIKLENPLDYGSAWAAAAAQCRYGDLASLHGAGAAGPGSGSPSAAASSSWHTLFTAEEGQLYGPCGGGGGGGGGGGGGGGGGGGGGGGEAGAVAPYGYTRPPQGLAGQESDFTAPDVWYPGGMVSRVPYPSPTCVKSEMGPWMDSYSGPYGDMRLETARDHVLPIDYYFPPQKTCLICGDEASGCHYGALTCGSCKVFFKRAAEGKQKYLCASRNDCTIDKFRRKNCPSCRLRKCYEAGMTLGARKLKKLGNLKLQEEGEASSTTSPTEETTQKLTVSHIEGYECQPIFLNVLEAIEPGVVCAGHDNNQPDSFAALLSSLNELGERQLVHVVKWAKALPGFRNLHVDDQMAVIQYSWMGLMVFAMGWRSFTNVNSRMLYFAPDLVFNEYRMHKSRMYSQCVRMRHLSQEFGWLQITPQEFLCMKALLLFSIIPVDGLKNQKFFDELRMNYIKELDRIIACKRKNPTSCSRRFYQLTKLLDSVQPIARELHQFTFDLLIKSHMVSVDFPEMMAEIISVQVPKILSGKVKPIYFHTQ
# Summary of the method: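 U2OS cells expressing RFP-tagged human AR and GFP-tagged TIF2 were imaged by high-content fluorescence microscopy for red AR signal in the nucleolar region. Compounds were screened at 20 uM final (0.2% DMSO), with activity fitted relative to DHT as baseline.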
# [8] = target: Ratio of Nucleoli Translocation and Cytoplasm, AR (gene 367) (UniProt P10275); assay: UPITT_HCI_U2OS_AR_TIF2_Nucleoli_Cytoplasm_Ratio_Antagonist: University of Pittsburgh U2OS Androgen Receptor-Transcriptional Intermediary Factor 2 (AR-TIF2) Antagonism High Content Imaging Assay for Ratio of Nucleoli Translocation and Cytoplasm (AID 2283999);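 further: antagonists lower the DHT-driven ratio of nucleolar to cytoplasmic red signal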
# Chain of Ratio of Nucleoli Translocation and Cytoplasm, AR (gene 367) (P10275 whole entry, looked up): as above
# Summary of the method: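 High-content imaging quantifies the red nucleolar:cytoplasmic fluorescence ratio in U2OS cells with AR-RFP and TIF2-GFP. Final concentrations are 20 uM (screen) or 0.195–50 uM (dose response), analysed against DHT as baseline.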
# [9] = target: Nucleoli Translocation, AR (gene 367) (UniProt P10275); assay: UPITT_HCI_U2OS_AR_TIF2_Nucleoli_Agonist: University of Pittsburgh U2OS Androgen Receptor-Transcriptional Intermediary Factor 2 (AR-TIF2) Agonism High Content Imaging Assay for Nucleoli Translocation (AID 2283998)
# Summary of the method: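 RFP-AR / GFP-TIF2 cells; cpds diluted in serum-free medium; single-point screen 20 uM final (0.2% DMSO), actives confirmed in triplicate; conc-response 0.195–50 uM final (0.5% DMSO). Readout: nucleolar red fluorescence, positive direction vs DMSO.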
# [10] = target: Ratio of Nucleoli Translocation and Cytoplasm, AR (gene 367) (UniProt P10275); assay: UPITT_HCI_U2OS_AR_TIF2_Nucleoli_Cytoplasm_Ratio_Agonist: University of Pittsburgh U2OS Androgen Receptor-Transcriptional Intermediary Factor 2 (AR-TIF2) Agonism High Content Imaging Assay for Ratio of Nucleoli Translocation and Cytoplasm (AID 2284000);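 further: hits raise the red nucleolar to cytoplasm ratio above vehicle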
# Summary of the method: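 U2OS cells expressing RFP-tagged human AR and GFP-tagged TIF2 were imaged by high-content fluorescence microscopy. The endpoint is the ratio of nucleolar to cytoplasmic red fluorescence, fitted for gain of signal relative to DMSO. Concentration-response spanned 0.195 to 50 uM final (0.5% DMSO).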
# [11] = target: THRA (gene 7067) (UniProt P10827); assay: TOX21_TRA_COA_Agonist_Followup_ratio: Tox21 Thyroid Hormone Receptor alpha Agonism through Coactivator Recruitment Follow-Up Assay, Ratio (AID 2283948; active means hit-call score of the fitted dose curve at least 0.9, where 1 is the maximum; inactive means score below 0.9)
# Chain of THRA (gene 7067) (P10827 whole entry, looked up, the tested form may be a part): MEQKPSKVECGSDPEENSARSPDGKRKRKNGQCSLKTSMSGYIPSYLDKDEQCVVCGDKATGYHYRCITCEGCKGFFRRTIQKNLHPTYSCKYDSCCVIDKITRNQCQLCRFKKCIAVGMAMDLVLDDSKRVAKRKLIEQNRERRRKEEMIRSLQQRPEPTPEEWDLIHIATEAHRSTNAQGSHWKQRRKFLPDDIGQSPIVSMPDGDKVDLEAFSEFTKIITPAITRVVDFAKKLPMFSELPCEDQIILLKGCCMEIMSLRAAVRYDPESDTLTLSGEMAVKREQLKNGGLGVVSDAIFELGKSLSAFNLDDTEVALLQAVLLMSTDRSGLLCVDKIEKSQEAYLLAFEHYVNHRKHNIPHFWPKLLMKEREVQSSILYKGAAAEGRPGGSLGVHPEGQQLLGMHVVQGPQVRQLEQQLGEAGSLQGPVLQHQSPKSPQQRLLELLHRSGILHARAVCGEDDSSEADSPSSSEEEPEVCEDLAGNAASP
# Summary of the method: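 GST-TRa LBD 2.5 nM + 0.10% BSA + cpd; add fluorescein-SRC-2 200 nM, Tb-anti-GST 2 nM. TR-FRET ex 340, em 520/495 ratio. Norm: DMSO 0%, T3 100%; gain-of-signal fit.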
# [12] = target: THRB (gene 7068) (UniProt P10828); assay: TOX21_TRB_BLA_Agonist_Followup_ratio: Tox21 Thyroid Hormone Receptor beta Agonism Beta-lactamase (BLA) Follow-Up Assay, Ratio (AID 2283954)
# Chain of THRB (gene 7068) (P10828 whole entry, looked up, the tested form may be a part): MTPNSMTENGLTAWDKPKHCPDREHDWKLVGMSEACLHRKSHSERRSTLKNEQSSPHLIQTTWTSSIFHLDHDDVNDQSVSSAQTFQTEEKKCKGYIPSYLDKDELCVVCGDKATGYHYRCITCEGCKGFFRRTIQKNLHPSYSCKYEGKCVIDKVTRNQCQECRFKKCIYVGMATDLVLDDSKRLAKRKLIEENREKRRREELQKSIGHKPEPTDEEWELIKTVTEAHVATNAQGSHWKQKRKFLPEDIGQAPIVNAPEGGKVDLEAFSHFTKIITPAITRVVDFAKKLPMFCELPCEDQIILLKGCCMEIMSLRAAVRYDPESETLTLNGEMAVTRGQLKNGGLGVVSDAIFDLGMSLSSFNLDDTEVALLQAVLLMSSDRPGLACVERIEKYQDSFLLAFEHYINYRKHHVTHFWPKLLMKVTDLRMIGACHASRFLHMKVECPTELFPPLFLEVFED
# Summary of the method: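 Human TRβ LBD–GAL4 DBD fusion in GeneBLAzer UAS-bla HEK293T cells; 11 concentrations in triplicate, 18 h at 37°C/5% CO2, T3 as agonist control. CCF4-AM substrate 2 h at room temperature; 460:530 nm ratio fitted for gain of signal versus DMSO.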
# [13] = TOX21_TRB_BLA_Agonist_Followup_viability: Viability Assessment in the Tox21 Thyroid Hormone Receptor beta Agonism Beta-lactamase (BLA) Follow-Up Assay (AID 2283956)
# Summary of the method: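 TRb-bla HEK293T cells (GAL4-DBD/human TRb LBD) in 2% charcoal-stripped FBS medium were exposed 18 h at 37C to 11 concentrations in triplicate. CellTiter-Glo ATP luminescence was read after 30 min at room temperature, with bidirectional fitting against DMSO.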
# [14] = target: THRB (gene 7068) (UniProt P10828); assay: TOX21_TRB_COA_Agonist_Followup_ratio: Tox21 Thyroid Hormone Receptor beta Agonism through Coactivator Recruitment Follow-Up Assay, Ratio (AID 2283963; active means hit-call score of the fitted dose curve at least 0.9, where 1 is the maximum; inactive means score below 0.9)
# Summary of the method: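 First, the GST-fused TRβ ligand-binding domain (5.0 nM) was incubated with test compound in 0.10% BSA. Next, fluorescein-tagged SRC-2 peptide (200 nM) and terbium anti-GST antibody (2 nM) were added. Finally, TR-FRET emission ratios were normalized against DMSO and T3 controls.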
# [15] = target: Retinoic acid receptor RXR-alpha (Homo sapiens) (UniProt P19793); assay: TOX21_TR_RXR_BLA_Agonist_Followup_ratio: Tox21 Thyroid Hormone Receptor beta Retinoid X Receptor alpha (RXRa) Agonism Beta-lactamase (BLA) Follow-Up Assay, Ratio (AID 2283968)
# Chain of Retinoic acid receptor RXR-alpha (Homo sapiens) (P19793 whole entry, looked up, the tested form may be a part): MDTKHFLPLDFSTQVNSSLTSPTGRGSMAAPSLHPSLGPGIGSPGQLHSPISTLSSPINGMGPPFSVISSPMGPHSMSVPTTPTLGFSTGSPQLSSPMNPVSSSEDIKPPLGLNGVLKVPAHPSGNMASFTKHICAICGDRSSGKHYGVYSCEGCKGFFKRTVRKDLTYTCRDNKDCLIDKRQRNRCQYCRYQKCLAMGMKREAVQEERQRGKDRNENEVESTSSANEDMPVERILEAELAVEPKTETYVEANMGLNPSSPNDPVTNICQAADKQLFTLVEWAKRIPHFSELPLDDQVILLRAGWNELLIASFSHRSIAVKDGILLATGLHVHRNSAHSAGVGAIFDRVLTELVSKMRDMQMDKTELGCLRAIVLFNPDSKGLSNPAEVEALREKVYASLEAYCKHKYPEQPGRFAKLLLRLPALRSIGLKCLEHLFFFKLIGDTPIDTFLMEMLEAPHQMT
# Summary of the method: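 This follow-up tests whether responses seen in the TR GH3 luciferase agonist screen are specific, using a GAL4-driven beta-lactamase reporter for RXRa in HEK293T cells. Compound exposure lasts 16 h; signal is the cleaved/uncleaved substrate ratio.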
# [16] = TOX21_TR_RXR_BLA_Agonist_Followup_viability: Viability Assessment in the Tox21 Thyroid Hormone Receptor beta Retinoid X Receptor alpha (RXRa) Agonism Beta-lactamase (BLA) Follow-Up Assay (AID 2283970)
# Summary of the method: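 In qHTS format, RXRa-bla HEK293T cells (2,500/well) received compound for 16h. ATP content was then measured with CellTiter-Glo, and responses were fitted bidirectionally relative to DMSO controls.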
compound,measurement,setting,value
Cc1ccccc1OP(=O)(Oc1ccccc1C)Oc1ccccc1C,outcome,[1],inactive
same,outcome,[2],inactive
same,outcome,[3],inactive
same,outcome,[4],inactive
same,outcome,[5],inactive
O=S1(=O)OC(c2cc(Br)c(O)c(Br)c2)(c2cc(Br)c(O)c(Br)c2)c2ccccc21,AC50,[6],58.8 µM (active)
same,outcome,[7],inactive
same,outcome,[8],inactive
COCCl,outcome,[7],inactive
same,outcome,[9],inactive
same,outcome,[8],inactive
same,outcome,[10],inactive
CC(=Cc1ccccc1)[N+](=O)[O-],AC50,[7],0.585 µM (active)
same,outcome,[9],inactive
same,AC50,[8],0.845 µM (active)
same,outcome,[10],inactive
CC(C)(C1CCC(O)CC1)C1CCC(O)CC1 (stereo not given),outcome,[1],inactive
same,outcome,[4],inactive
same,outcome,[5],inactive
O=[N+]([O-])c1ccc(Cl)c([N+](=O)[O-])c1,AC50,[6],92.7 µM (active)
same,AC50,[7],1.9 µM (active)
same,AC50,[9],3.34 µM (active)
same,AC50,[8],2.39 µM (active)
same,AC50,[10],13.1 µM (active)
CC(C)N(C(=O)CCl)c1ccccc1,AC50,[6],43.5 µM (active)
same,AC50,[7],16 µM (active)
same,outcome,[9],inactive
same,AC50,[8],11.4 µM (active)
same,outcome,[10],inactive
CCCCCCCCCCCCc1cccc(S(=O)(=O)O)c1,AC50,[6],129 µM (active)
OC(c1ccc(Cl)cc1)(c1ccc(Cl)cc1)c1cccnc1,outcome,[1],inactive
same,outcome,[2],inactive
same,outcome,[3],inactive
same,outcome,[4],inactive
same,outcome,[5],inactive
O=S(=O)(c1ccc(Cl)cc1)c1cc(Cl)c(Cl)cc1Cl,outcome,[1],inactive
same,outcome,[2],inactive
O=C(CCl)Nc1ccccc1,AC50,[6],21.1 µM (active)
same,AC50,[7],29 µM (active)
same,outcome,[9],inactive
same,AC50,[8],26.3 µM (active)
same,outcome,[10],inactive
CCC[CH2][Sn]([CH2]CCC)([CH2]CCC)[CH2]CCC,outcome,[11],inactive
same,outcome,[12],inactive
same,outcome,[13],inactive
same,outcome,[14],inactive
same,AC50,[15],5.08 µM (active)
same,outcome,[16],inactive
O=S1OC[C@@H]2[C@H](CO1)[C@]1(Cl)C(Cl)=C(Cl)[C@@]2(Cl)C1(Cl)Cl (stereo not given in full),AC50,[7],32.2 µM (active)
same,outcome,[8],inactive
